± gives the standard deviation of the averaged measurements. In all, about 4,100 sequences were measured (“relative kcat/Km (krel) vs genomic leader AAAGAU”: median about 1.7, highest 2% from about 6.5 on). This excerpt belongs to a sample that is enriched for the highest values.
Molecular target: T1, E. coli RNase P holoenzyme (M1 P RNA + rnpA protein) (UniProt P0A7Y8)
T1 sequence: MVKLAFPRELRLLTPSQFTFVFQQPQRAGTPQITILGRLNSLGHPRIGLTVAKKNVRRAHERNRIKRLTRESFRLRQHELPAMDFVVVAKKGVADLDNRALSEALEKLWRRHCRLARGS
Assay: relative kcat/Km (krel) vs genomic leader AAAGAU (relative (reference leader = 1)); higher = faster RNase P cleavage
Method: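 HTS-Kin: a pool of ptRNA-Met (21C construct) with all 4096 combinations of 5' leader nucleotides N(-6) to N(-1) was processed in vitro by E. coli RNase P (P RNA + rnpA/C5 protein) under multiple-turnover conditions at 37 C, pH 8, 17.5 mM MgCl2. Residual substrate was Illumina-sequenced at several fractions reacted, and relative kcat/Km (krel) was computed by internal competition kinetics, calibrated to the genomic leader (AAAGAU = 1). The listed hexamer is the varied N(-6)..N(-1) leader (DNA letters), and it sits between a fixed 5' stem-loop flank (GCAUGCACGAAAGUGCGUGCUAUGAA) and the mature tRNA-Met starting GGCUACGUAGCUCAGUUGG. Two technical replicates are averaged.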

[1] = fraction of substrate reacted: ~9-10% (9.79% repeat 1, 9.1% repeat 2)
[2] = fraction of substrate reacted: ~13-16% (15.68% repeat 1, 13.17% repeat 2)
[3] = fraction of substrate reacted: ~26-29% (28.66% repeat 1, 26.4% repeat 2)

Sequence	relative kcat/Km [1]	relative kcat/Km [2]	relative kcat/Km [3]
CCGTGC	1.254 ± 0.0079	0.908 ± 0.54	1.84 ± 0.71
AGTCAT	3.31 ± 1.6	5 ± 1.1	6.79 ± 3.2
TCATAG	1.97 ± 1.4	1.66 ± 0.34	3.6 ± 0.47
ACCTAC	3.44 ± 1.2	4.53 ± 0.77	5.77 ± 2.1
ATCCAG	1.67 ± 0.93	1.77 ± 0.18	3.83 ± 0.61
CTCAAT	4.23 ± 0.85	5.46 ± 1.7	7.66 ± 3.5
ACTCAC	2.6 ± 1.1	2.87 ± 0.13	4.43 ± 1.7
CTCGCT	1.9 ± 0.4	2.61 ± 0.72	3.67 ± 0.94
ATCACT	3 ± 0.43	3.58 ± 1.1	4.98 ± 2
GCCCAC	3.04 ± 0.041	4.04 ± 1.6	5.93 ± 2.8
ACCGCC	2.87 ± 1.1	2.93 ± 0.072	4.69 ± 1
AGTAGG			1.52 ± 0.61
ATACGT	0.722 ± 0.057	1.92 ± 1.6	
GGCCAC	0.682 ± 0.091	1.39 ± 0.35	2.65 ± 0.59
AGTTCA	2.22 ± 0.21	2.82 ± 0.86	4.24 ± 1.9
TTGCGA	1.1 ± 0.36	1.53 ± 0.44	1.91 ± 0.14
CCTAAA	2.53 ± 1.5	2.31 ± 0.051	3.14 ± 0.82
CTCCGG	1.38 ± 0.85	0.916 ± 0.46	1.27 ± 0.5
CATTTC	2.59 ± 0.64	2.31 ± 0.88	4.06 ± 1.9
TCATGG	0.253 ± 0.062	0.443 ± 0.084	0.476 ± 0.47
GGAAGA	2.26 ± 0.31	2.24 ± 0.41	3.83 ± 0.61
AAGTAC	3.18 ± 1.6	3.53 ± 0.57	4.86 ± 1.7
TAGGTG			0.812 ± 0.66
ACCTCC	3.29 ± 2.2	3.3 ± 0.22	4.3 ± 0.6
AAATAA	2.68 ± 1.5	2.92 ± 0.98	3.44 ± 1.2
TTCCTT	4.47 ± 1.3	5.24 ± 1.1	7.59 ± 3.1
GGGACA	1.4 ± 1.2	0.801 ± 0.45	1.2 ± 0.15

Sequence	relative kcat/Km [1]	relative kcat/Km [2]	relative kcat/Km [3]
GGCGGT			1.38 ± 0.92
TAGGGA	0.803 ± 0.65		
TATTAT	4.02 ± 1.1	5.95 ± 1.7	9.03 ± 4.1
CAGGGA		0.949 ± 0.58	1.06 ± 1
CCGATG			1.14 ± 0.71
ATTACA	2.55 ± 1.5	2.08 ± 0.14	2.94 ± 1.2
ACAGTT	1.6 ± 1.2	1.27 ± 0.62	1.3 ± 0.82
GGGTGC	0.876 ± 0.24	0.837 ± 0.025	1.04 ± 0.35
GAGAGT	0.122 ± 0.072	1.48 ± 0.097	
TAGCTT	1.84 ± 0.3	2.04 ± 0.21	2.8 ± 1.2
TACAAA	3.89 ± 1.8	5.2 ± 0.41	7.71 ± 3
ATCGTA	3.1 ± 0.36	3.67 ± 0.92	5.45 ± 2.6
GCCTGC	2.23 ± 0.7	3.39 ± 0.37	4.68 ± 2.1
CAGCTT	2.22 ± 1.1	1.55 ± 0.38	2.33 ± 0.38
CCACCG			1.08 ± 0.58
CAGCTA	1.51 ± 0.56	1.21 ± 0.27	1.85 ± 0.51
CAGAGG			0.599 ± 0.16
TGGGGT			1.83 ± 0.45
TCCAGC	4.58 ± 2.5	4.83 ± 0.15	6.09 ± 2
GATAAA	1.84 ± 0.48	2.34 ± 0.5	3.8 ± 1.4
TTATGC	3.22 ± 0.63	4.29 ± 0.74	6.16 ± 2.8
TCCATA	4.06 ± 1.5	4.66 ± 0.32	6.71 ± 2.6
CTCGGA			0.671 ± 0.41
TCAGCT	1.54 ± 0.23	0.491 ± 0.47	1.24 ± 0.075
TCCTCA	3.22 ± 0.45	4.2 ± 0.86	6.64 ± 2.4
TTCCTA	3.35 ± 1.2	4.53 ± 0.46	5.89 ± 2.4
